The target in experiment [1] is T1, Inhibitor of nuclear factor kappa-B kinase subunit epsilon (Homo sapiens) (UniProt Q14164).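 Also: reported values are averaged percent inhibition figures against human IKKε.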
T1 sequence (whole entry): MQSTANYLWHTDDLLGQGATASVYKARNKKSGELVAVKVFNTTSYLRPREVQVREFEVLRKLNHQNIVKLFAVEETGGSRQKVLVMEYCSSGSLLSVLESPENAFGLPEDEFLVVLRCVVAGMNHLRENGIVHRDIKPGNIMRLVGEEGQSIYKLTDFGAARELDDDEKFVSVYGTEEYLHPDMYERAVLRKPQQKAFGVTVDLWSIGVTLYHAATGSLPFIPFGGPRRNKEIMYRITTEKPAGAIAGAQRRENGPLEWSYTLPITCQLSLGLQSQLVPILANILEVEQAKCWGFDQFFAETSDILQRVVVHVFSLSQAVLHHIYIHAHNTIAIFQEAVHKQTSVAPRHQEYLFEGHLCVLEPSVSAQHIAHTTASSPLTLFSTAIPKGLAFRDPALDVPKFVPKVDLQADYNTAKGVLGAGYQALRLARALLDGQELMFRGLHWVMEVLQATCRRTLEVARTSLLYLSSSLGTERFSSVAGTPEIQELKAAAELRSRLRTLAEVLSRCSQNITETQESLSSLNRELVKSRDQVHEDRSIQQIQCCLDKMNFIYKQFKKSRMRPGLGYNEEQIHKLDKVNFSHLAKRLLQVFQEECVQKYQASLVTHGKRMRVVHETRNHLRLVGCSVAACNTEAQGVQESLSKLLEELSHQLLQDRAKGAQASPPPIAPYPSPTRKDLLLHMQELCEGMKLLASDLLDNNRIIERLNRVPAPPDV
Conditions: at 1 µM.

For experiment [2], the target named is T2, Serine/threonine-protein kinase Nek1 (Homo sapiens) (UniProt Q96PY6).
T2 sequence (whole entry): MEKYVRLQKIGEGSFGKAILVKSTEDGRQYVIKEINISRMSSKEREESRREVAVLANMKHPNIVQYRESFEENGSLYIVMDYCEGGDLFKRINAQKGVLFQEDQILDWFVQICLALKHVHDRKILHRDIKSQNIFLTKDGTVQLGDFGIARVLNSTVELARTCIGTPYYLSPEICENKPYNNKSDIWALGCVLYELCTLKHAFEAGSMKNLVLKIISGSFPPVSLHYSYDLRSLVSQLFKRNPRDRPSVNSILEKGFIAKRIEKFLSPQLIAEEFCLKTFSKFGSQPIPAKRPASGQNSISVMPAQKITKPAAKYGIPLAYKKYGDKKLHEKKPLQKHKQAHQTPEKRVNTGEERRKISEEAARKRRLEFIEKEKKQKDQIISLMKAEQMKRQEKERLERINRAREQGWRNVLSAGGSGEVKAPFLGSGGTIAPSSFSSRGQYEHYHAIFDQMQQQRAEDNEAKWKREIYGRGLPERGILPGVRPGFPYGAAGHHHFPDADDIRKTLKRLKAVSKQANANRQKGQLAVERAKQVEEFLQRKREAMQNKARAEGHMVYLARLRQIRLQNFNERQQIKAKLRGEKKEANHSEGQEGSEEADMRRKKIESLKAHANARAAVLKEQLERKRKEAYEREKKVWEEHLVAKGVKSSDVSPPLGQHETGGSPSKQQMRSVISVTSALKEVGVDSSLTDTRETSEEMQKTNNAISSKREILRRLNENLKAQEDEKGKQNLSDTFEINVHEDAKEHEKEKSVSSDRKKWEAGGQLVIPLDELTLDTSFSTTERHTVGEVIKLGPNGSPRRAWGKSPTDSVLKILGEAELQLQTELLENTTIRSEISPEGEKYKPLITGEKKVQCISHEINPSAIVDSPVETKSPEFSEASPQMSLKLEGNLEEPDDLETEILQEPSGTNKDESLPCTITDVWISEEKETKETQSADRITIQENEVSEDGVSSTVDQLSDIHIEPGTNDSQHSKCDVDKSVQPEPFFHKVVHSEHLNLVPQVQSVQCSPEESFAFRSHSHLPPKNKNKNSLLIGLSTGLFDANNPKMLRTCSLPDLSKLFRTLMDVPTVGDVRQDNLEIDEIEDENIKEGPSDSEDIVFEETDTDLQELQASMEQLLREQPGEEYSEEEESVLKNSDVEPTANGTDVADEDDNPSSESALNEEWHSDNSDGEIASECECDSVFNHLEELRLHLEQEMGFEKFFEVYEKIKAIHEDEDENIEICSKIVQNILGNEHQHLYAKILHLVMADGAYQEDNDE
The note with it: at 0.1 µM.

For experiment [3], the target named is T2, Serine/threonine-protein kinase Nek1 (Homo sapiens). The note with it: at 1 µM.
In experiment [4] the target is T3, Serine/threonine-protein kinase Nek2 (Homo sapiens) (UniProt P51955).
T3 sequence (whole entry): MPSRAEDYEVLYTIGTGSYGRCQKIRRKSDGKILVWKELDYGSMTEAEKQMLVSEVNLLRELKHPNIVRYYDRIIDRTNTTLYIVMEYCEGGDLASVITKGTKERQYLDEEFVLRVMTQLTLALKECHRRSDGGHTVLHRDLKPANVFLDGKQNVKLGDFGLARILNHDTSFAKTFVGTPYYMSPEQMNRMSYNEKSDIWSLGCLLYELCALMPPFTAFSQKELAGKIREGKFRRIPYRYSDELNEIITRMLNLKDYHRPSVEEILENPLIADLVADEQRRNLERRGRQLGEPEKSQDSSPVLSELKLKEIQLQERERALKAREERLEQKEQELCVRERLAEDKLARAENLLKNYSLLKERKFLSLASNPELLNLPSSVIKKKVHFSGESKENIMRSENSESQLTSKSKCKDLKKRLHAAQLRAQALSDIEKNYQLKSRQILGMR
Conditions: at 0.1 µM.

Experiment [5] deals with T3, Serine/threonine-protein kinase Nek2 (Homo sapiens). Conditions: at 1 µM.
Experiment [6] concerns the target Serine/threonine-protein kinase Nek6 (Homo sapiens) (UniProt Q9HC98). Conditions: at 0.1 µM.
Experiment [7] shares this target. The note with it: at 1 µM.
For experiment [8], the target named is Serine/threonine-protein kinase Nek7 (Homo sapiens) (UniProt Q8TDX7). The note with it: at 0.1 µM.
For experiment [9] the target is unchanged. The note with it: at 1 µM.
Experiment [10] deals with T4, Serine/threonine-protein kinase Nek9 (Homo sapiens) (UniProt Q8TD19).
T4 sequence (whole entry): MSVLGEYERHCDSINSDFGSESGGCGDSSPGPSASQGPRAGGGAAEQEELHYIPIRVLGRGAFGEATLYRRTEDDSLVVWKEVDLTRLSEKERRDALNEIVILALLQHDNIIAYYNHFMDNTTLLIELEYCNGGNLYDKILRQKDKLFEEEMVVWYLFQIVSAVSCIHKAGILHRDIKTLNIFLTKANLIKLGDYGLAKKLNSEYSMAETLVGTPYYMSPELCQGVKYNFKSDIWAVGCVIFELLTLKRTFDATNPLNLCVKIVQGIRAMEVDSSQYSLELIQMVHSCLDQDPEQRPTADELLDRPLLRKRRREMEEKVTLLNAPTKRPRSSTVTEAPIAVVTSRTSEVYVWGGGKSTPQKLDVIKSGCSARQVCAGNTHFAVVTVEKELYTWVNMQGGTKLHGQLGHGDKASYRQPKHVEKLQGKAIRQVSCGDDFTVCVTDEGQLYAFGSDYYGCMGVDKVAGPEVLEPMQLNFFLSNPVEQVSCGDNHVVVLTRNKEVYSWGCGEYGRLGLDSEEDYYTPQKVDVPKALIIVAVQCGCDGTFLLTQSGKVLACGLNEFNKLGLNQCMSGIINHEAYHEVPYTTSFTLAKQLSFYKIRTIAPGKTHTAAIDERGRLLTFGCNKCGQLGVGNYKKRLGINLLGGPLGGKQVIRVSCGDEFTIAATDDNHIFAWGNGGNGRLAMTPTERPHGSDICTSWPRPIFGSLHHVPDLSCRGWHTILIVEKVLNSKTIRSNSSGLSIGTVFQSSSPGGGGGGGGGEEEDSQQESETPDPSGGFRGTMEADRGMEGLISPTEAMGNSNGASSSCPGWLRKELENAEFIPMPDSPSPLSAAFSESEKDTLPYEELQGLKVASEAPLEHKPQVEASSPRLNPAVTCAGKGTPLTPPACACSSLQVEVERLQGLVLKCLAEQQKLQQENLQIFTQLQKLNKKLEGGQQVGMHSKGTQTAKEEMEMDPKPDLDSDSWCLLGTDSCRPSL
The note with it: at 0.1 µM.

Experiment [11] deals with T4, Serine/threonine-protein kinase Nek9 (Homo sapiens). Conditions: at 1 µM.
Experiment [12] concerns the target Serine/threonine-protein kinase PLK1 (Homo sapiens) (UniProt P53350). Conditions: at 0.1 µM.
Experiment [13] shares this target. Conditions: at 1 µM.
In experiment [14] the target is T5, Dual specificity protein kinase TTK (Homo sapiens) (UniProt P33981).
T5 sequence (whole entry): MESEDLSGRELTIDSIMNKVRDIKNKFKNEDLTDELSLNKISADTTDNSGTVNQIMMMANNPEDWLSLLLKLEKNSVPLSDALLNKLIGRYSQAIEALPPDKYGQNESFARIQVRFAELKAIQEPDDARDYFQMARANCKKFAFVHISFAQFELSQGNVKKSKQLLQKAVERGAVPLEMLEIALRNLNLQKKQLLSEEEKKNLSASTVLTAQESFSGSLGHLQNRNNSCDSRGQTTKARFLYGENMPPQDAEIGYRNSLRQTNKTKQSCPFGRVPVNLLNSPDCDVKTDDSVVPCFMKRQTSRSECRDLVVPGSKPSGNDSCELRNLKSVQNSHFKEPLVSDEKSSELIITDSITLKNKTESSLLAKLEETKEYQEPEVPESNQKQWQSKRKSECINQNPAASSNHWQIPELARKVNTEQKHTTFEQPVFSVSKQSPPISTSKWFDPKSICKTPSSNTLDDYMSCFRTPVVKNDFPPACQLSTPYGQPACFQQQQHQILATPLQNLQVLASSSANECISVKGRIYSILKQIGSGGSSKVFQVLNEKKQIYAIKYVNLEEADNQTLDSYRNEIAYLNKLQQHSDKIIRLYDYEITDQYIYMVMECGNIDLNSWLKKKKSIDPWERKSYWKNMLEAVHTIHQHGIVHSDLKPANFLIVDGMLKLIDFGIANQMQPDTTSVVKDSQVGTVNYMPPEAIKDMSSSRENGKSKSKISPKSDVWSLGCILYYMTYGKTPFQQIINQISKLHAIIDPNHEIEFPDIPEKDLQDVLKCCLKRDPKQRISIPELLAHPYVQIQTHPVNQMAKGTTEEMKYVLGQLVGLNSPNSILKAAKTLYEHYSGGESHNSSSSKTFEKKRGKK
The note with it: at 0.1 µM.

For experiment [15], the system named is T6, Receptor-type tyrosine-protein kinase FLT3 (Homo sapiens), P36888 [D835Y].
T6 sequence (whole entry): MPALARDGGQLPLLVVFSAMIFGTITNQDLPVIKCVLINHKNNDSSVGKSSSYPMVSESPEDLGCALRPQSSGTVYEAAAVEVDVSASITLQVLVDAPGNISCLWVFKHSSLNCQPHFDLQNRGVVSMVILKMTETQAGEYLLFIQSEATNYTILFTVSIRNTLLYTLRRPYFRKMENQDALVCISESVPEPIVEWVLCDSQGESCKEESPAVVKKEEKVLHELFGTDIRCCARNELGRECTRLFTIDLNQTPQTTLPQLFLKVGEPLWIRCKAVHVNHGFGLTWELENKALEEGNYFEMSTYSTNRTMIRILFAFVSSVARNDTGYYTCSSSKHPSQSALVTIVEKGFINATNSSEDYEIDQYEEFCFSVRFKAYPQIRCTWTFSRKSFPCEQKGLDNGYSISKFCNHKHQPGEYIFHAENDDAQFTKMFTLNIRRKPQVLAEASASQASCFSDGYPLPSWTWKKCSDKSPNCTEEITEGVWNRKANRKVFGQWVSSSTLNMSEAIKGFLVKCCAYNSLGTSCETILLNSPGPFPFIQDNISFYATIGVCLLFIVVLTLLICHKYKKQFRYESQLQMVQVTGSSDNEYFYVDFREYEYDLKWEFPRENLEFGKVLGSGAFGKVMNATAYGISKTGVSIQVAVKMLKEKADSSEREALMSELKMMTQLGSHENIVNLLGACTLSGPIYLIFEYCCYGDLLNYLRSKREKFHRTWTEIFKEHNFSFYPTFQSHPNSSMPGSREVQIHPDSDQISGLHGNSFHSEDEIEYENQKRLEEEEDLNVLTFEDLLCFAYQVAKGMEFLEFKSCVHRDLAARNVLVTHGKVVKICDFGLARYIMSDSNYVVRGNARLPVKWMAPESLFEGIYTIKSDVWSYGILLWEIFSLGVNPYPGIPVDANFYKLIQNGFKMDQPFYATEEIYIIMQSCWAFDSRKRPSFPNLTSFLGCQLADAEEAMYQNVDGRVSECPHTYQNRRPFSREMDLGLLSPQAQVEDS
The note with it: at 1 µM.

Experiment [16] has as its target Vascular endothelial growth factor receptor 3 (Homo sapiens) (UniProt P35916). The note with it: at 0.1 µM.
Experiment [17] shares this target. The note with it: at 1 µM.
The target of experiment [18] is Macrophage colony-stimulating factor 1 receptor (Homo sapiens) (UniProt P07333). The note with it: at 0.1 µM.
For experiment [19] the target is unchanged. Conditions: at 1 µM.
Experiment [20] has as its target Tyrosine-protein kinase Fyn (Homo sapiens) (UniProt P06241). The note with it: at 0.1 µM.

Each structure is given as a SMILES string.

Sequence of Vascular endothelial growth factor receptor 3 (Homo sapiens) (P35916 whole entry): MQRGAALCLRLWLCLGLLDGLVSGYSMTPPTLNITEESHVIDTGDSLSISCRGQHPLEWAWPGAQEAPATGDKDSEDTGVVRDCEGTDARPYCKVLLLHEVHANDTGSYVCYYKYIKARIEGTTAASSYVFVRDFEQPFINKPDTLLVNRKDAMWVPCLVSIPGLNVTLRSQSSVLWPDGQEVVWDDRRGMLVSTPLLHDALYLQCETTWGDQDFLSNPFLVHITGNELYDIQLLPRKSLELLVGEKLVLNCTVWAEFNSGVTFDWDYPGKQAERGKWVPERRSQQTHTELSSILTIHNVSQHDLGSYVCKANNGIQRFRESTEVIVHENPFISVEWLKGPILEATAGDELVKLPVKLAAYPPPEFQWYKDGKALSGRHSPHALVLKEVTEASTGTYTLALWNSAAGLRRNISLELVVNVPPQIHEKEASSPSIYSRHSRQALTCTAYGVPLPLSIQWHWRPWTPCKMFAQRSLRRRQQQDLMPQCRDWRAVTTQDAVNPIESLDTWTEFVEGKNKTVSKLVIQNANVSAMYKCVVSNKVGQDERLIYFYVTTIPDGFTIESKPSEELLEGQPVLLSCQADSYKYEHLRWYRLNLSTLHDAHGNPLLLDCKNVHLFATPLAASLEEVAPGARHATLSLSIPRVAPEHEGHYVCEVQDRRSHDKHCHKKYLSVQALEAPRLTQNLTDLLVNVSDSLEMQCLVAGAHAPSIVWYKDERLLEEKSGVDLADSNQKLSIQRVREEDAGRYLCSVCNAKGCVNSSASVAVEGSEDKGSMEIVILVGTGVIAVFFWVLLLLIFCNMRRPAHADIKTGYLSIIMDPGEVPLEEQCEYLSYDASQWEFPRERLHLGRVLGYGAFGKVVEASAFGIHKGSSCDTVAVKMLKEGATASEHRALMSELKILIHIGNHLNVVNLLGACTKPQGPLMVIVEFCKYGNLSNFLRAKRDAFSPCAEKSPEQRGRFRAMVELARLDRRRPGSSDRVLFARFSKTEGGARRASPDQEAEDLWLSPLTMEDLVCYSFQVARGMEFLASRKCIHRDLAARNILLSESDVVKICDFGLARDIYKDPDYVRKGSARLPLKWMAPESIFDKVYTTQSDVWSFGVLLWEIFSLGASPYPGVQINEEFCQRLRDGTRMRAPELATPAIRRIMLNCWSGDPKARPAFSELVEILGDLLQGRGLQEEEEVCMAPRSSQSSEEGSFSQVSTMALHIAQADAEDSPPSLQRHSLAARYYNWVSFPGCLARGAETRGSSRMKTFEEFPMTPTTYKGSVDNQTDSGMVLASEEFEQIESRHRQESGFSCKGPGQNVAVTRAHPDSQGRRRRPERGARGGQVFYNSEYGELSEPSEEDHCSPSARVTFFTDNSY
Sequence of Serine/threonine-protein kinase Nek7 (Homo sapiens) (Q8TDX7 whole entry, looked up): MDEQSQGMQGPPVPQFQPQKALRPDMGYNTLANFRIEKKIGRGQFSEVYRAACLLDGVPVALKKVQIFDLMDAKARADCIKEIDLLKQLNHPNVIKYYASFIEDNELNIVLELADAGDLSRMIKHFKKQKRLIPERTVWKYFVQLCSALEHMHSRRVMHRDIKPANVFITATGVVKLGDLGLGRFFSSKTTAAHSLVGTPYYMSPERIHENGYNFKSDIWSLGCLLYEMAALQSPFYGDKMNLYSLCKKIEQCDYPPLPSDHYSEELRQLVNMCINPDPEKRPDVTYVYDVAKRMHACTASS
Sequence of Serine/threonine-protein kinase Nek6 (Homo sapiens) (Q9HC98 whole entry): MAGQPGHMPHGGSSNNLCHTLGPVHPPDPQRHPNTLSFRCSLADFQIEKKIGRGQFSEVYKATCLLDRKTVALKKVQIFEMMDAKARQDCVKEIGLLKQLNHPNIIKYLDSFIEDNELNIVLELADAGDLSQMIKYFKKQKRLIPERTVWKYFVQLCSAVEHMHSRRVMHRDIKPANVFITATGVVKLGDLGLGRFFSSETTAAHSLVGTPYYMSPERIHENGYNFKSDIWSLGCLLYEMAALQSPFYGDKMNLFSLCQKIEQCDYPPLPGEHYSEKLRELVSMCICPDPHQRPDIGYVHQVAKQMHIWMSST
Sequence of Serine/threonine-protein kinase PLK1 (Homo sapiens) (P53350 whole entry): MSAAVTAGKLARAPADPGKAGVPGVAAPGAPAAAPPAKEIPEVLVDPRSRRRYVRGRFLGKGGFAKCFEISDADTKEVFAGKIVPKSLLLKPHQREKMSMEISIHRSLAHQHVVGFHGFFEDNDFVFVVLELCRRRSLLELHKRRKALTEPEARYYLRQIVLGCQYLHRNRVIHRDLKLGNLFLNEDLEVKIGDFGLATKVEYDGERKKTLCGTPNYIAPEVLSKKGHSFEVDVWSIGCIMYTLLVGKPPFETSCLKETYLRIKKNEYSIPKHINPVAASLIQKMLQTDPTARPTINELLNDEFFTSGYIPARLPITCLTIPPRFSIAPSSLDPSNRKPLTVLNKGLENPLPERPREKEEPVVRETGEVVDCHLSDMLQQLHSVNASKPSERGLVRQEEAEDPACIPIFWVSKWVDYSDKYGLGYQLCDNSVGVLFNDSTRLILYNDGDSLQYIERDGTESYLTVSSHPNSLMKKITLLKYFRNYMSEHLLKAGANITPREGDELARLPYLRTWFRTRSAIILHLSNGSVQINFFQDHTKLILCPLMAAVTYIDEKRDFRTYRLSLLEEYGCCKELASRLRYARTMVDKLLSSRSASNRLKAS
Sequence of Macrophage colony-stimulating factor 1 receptor (Homo sapiens) (P07333 whole entry): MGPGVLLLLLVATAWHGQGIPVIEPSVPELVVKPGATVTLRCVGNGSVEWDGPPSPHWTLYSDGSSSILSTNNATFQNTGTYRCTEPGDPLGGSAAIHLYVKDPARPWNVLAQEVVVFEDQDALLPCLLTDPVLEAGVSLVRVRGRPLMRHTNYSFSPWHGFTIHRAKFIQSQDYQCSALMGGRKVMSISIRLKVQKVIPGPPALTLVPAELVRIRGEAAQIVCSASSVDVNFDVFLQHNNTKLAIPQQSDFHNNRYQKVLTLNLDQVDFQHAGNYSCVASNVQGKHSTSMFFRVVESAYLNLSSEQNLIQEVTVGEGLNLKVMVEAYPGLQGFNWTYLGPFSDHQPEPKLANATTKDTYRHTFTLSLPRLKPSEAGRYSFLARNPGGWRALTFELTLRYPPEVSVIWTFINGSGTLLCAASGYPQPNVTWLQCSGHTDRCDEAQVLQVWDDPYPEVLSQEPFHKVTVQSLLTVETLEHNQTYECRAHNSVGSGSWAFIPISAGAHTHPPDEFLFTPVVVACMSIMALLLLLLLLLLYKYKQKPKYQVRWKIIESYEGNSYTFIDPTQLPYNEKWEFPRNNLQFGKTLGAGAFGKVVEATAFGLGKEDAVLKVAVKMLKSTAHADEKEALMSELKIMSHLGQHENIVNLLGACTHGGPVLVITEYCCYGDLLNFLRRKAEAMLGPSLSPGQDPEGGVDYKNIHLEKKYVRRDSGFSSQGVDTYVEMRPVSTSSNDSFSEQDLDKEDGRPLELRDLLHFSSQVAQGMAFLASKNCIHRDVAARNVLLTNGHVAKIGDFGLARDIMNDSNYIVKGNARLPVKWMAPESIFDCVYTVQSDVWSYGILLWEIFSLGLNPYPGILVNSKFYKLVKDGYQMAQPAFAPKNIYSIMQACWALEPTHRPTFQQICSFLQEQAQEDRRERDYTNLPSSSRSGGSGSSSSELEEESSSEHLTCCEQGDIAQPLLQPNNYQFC
Sequence of Tyrosine-protein kinase Fyn (Homo sapiens) (P06241 2-537 limits assumed): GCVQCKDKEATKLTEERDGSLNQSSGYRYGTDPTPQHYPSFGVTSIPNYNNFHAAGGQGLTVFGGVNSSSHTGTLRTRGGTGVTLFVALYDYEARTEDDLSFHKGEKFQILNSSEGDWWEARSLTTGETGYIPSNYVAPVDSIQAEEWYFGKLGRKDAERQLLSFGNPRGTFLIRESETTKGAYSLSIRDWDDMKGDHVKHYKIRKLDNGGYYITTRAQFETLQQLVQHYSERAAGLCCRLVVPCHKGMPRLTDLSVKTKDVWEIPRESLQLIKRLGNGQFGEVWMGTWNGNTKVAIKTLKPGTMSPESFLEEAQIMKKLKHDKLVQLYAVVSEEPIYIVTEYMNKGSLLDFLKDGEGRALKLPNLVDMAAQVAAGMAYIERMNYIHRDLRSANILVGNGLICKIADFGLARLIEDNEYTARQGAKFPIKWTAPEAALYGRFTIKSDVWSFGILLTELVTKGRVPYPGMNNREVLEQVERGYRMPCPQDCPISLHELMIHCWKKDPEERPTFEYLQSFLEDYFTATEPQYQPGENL

Regarding `CS(=O)(=O)Nc1cccc(-c2ccc3c(NC(=O)C4CC4)n[nH]c3c2)c1`, the inhibition in experiment [1] stood at 2.59%; in experiment [2] it was 0.75%; in [3], 1.07%; in experiment [4], 1.36%; in [5], 0.27%; in [6], 1.36%. Besides, the inhibition is -1.38% in [7]; 2.34% in [8]; 1.08% in experiment [9]; 2.01% in [10]; 3.4% in experiment [11]; 0.09% in experiment [12]. Also, the inhibition in [13] was 2.1%; in [14] it was 2.91%; in [15], -5.02%; in experiment [16], 3.41%; in experiment [17], 1.96%; in [18], -0.21%. Also, the figures for the inhibition in experiment [19] and in [20] were 1.8% and 2.53%, respectively.

In the case of `CCOc1nccc2c1nc(-c1nonc1N)n2CC`, the inhibition stood at 6.4% in experiment [1]; 5.3% in experiment [2]; 8.93% in [3]; 3.98% in [4]; 7.87% in experiment [5]; 5.75% in experiment [6]. The inhibition in experiment [7] turned out to be 5.08%; in [8], 2.9%; in experiment [9], 3.26%; in experiment [10] it was 6.44%; in experiment [11], 11.4%; in experiment [12], 5.12%. The inhibition in [13] was 5.25%; in experiment [14], 7.47%; in [15], -1.34%; in experiment [16] it was 12.8%; in experiment [17] it was 19.3%; in experiment [18], 0.65%. The inhibition in experiment [19] was found to be 2.68%; in experiment [20] it was 0.3%.

The values above are taken from ChEMBL document CHEMBL1961873, “Compounds: GSK PKIS; Assays: Nanosyn kinase panel” (2012).
